Read-out in test [1]: Phosphatase and tensin (PTEN), PTEN (gene 5728)
The experiment in a line: LTEA_HepaRG_PTEN: Life Technologies and Expression Analysis (LTEA) Assay for Phosphatase and tensin (PTEN) using HepaRG (AID 2283523). To be noted: mRNA level, 48 h; actives raise or lower the signal. A digest of the protocol:
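Read-out: TaqMan qRT-PCR of PTEN transcript, normalized to three housekeeping genes, fitted in both directions against 0.5% DMSO. Differentiated human HepaRG cultures received chemicals for 48 h, eight-point half-log series topping at 100 uM.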

Read-out in test [2]: solute carrier (SLC22A1), SLC22A1 (gene 6580)
Put plainly: LTEA_HepaRG_SLC22A1: Life Technologies and Expression Analysis (LTEA) Assay for solute carrier (SLC22A1) using HepaRG (AID 2283524).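 On AC50: differentiated human HepaRG liver cells in serum-free induction medium.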 The note with it: mRNA level, 48 h; actives raise or lower the signal. A digest of the protocol: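 Transcript level of SLC22A1 quantified by qRT-PCR (normalized to three housekeeping genes) after 48 h chemical exposure of HepaRG cells, eight concentrations up to 100 µM, half-log steps, 0.5% DMSO vehicle. Gain or loss relative to DMSO fitted bidirectionally.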

Read-out in test [3]: Pyruvate Dehydrogenase Kinase 4 (PDK4), PDK4 (gene 5166)
Put plainly: LTEA_HepaRG_PDK4: Life Technologies and Expression Analysis (LTEA) Assay for Pyruvate Dehydrogenase Kinase 4 (PDK4) using HepaRG (AID 2283525). The note with it: mRNA level, 48 h; actives raise or lower the signal. A digest of the protocol: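 Readout is qRT-PCR of PDK4 transcript, normalized to three housekeeping genes, with bidirectional fitting against 0.5% DMSO vehicle. Differentiated HepaRG cells were treated 48 h in serum-free induction medium, duplicate wells, eight-point half-log series topping at 100 uM.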

Read-out in test [4]: Nuclear factor erythroid 2-related factor 2 (Homo sapiens) (UniProt Q16236)
The experiment in a line: LTEA_HepaRG_NFE2L2: Life Technologies and Expression Analysis (LTEA) Assay for Nuclear factor erythroid 2-related factor 2 (NFE2L2) Transcription Factor using HepaRG (AID 2283527). To be noted: mRNA level, 48 h; actives raise or lower the signal. The essentials:
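NFE2L2 transcript level was read by qRT-PCR (housekeeping ACTB/GAPDH/POLR2A normalisation) after 48 h chemical treatment of HepaRG in serum-free induction medium. Duplicate 8-point half-log curves, top 100 uM, 0.5% DMSO vehicle; up- or down-regulation fitted against vehicle.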

Read-out in test [5]: succinate dehydrogenase complex iron sulfur subunit B (SDHB), SDHB (gene 6390)
Put plainly: LTEA_HepaRG_SDHB: Life Technologies and Expression Analysis (LTEA) Assay for succinate dehydrogenase complex iron sulfur subunit B (SDHB) using HepaRG (AID 2283528). To be noted: mRNA level, 48 h; actives raise or lower the signal. The essentials:
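Readout is SDHB transcript level by qRT-PCR, normalised to three housekeeping genes and fitted bidirectionally against 0.5% DMSO vehicle. Human HepaRG cells were treated for 48 h at up to 100 uM.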

Read-out in test [6]: Signal transducer and activator of transcription 3 (Homo sapiens) (UniProt P40763)
The experiment in a line: LTEA_HepaRG_STAT3: Life Technologies and Expression Analysis (LTEA) Assay for Signal transducer and activator of transcription (STAT3) using HepaRG (AID 2283529). The note with it: mRNA level, 48 h; actives raise or lower the signal. The essentials: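 STAT3 transcript quantified by qRT-PCR against three housekeeping genes (ACTB, GAPDH, POLR2A), fitted both directions relative to DMSO. HepaRG cultures exposed 48 h to eight half-log concentrations, top 100 uM, 0.5% DMSO, serum-free induction medium.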

Read-out in test [7]: solute carrier (SLCO1B1), SLCO1B1 (gene 10599)
Put plainly: LTEA_HepaRG_SLCO1B1: Life Technologies and Expression Analysis (LTEA) Assay for solute carrier (SLCO1B1) using HepaRG (AID 2283530). To be noted: mRNA level, 48 h; actives raise or lower the signal. The essentials:
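Human HepaRG cultures treated for 48 h with an eight-concentration half-log series topping at 100 uM; SLCO1B1 measured by qRT-PCR and fitted bidirectionally relative to DMSO.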

Read-out in test [8]: sulfotransferase 2A1 (SULT2A1), SULT2A1 (gene 6822)
The experiment in a line: LTEA_HepaRG_SULT2A1: Life Technologies and Expression Analysis (LTEA) Assay for sulfotransferase 2A1 (SULT2A1) using HepaRG (AID 2283531). To be noted: mRNA level, 48 h; actives raise or lower the signal. A digest of the protocol: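 Gene-expression endpoint in a human liver cell line: SULT2A1 mRNA change after 48 h chemical treatment, curves fitted in both directions relative to 0.5% DMSO vehicle. Concentrations spanned eight half-log steps from 100 uM.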

Read-out in test [9]: Transforming Growth Factor (TGFA), TGFA (gene 7039)
The experiment in a line: LTEA_HepaRG_TGFA: Life Technologies and Expression Analysis (LTEA) Assay for Transforming Growth Factor (TGFA) using HepaRG (AID 2283532). To be noted: mRNA level, 48 h; actives raise or lower the signal. A digest of the protocol:
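TGFA transcript quantified by qRT-PCR (Fluidigm arrays) against three housekeeping genes, after 48 hours chemical treatment of HepaRG cells. Top concentration 100 uM with half-log dilutions, 8 points, duplicates, 0.5% DMSO.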

Read-out in test [10]: Transforming Growth Factor (TGFB1), TGFB1 (gene 7040)
Put plainly: LTEA_HepaRG_TGFB1: Life Technologies and Expression Analysis (LTEA) Assay for Transforming Growth Factor (TGFB1) Transporter using HepaRG (AID 2283533). The note with it: mRNA level, 48 h; actives raise or lower the signal. The essentials:
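Eight-point concentration-response (max 100 uM, half-log) in HepaRG under serum-free induction conditions, 48 h. TGFB1 mRNA by qRT-PCR, housekeeping-normalized.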

Read-out in test [11]: TIMP1, TIMP1 (gene 7076)
Put plainly: LTEA_HepaRG_TIMP1: Life Technologies and Expression Analysis (LTEA) Assay for TIMP1 using HepaRG (AID 2283534). The note with it: mRNA level, 48 h; actives raise or lower the signal. A digest of the protocol: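 TIMP1 induction or repression in HepaRG cells after 48 h chemical exposure (eight concentrations, highest 100 uM), assessed by normalized qRT-PCR with bidirectional fitting to DMSO controls.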

Read-out in test [12]: Tumor necrosis factor receptor 1 (TNFRSF1A), TNFRSF1A (gene 7132)
Put plainly: LTEA_HepaRG_TNFRSF1A: Life Technologies and Expression Analysis (LTEA) Assay for Tumor necrosis factor receptor 1 (TNFRSF1A) using HepaRG (AID 2283535). To be noted: mRNA level, 48 h; actives raise or lower the signal. The essentials: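 Assay uses 48 h chemical treatment of differentiated HepaRG monolayers, tested in duplicate at eight concentrations from 100 uM downward in 0.5% DMSO. mRNA is normalized to ACTB, GAPDH and POLR2A, with induction or suppression fitted relative to vehicle.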

Read-out in test [13]: Cellular tumor antigen p53 (Homo sapiens) (UniProt P04637)
Put plainly: LTEA_HepaRG_TP53: Life Technologies and Expression Analysis (LTEA) Assay for Tumor Protein P53 (TP53) using HepaRG (AID 2283537). To be noted: mRNA level, 48 h; actives raise or lower the signal. A digest of the protocol: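 Read-out is TP53 transcript level by microfluidic qRT-PCR, normalised to three housekeeping genes and fitted bidirectionally against DMSO. Human HepaRG cells received compounds for 48 h, highest concentration 100 uM.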

Read-out in test [14]: UDP glucuronosyltransferase (UGT1A1), UGT1A1 (gene 54658)
Put plainly: LTEA_HepaRG_UGT1A1: Life Technologies and Expression Analysis (LTEA) Assay for UDP glucuronosyltransferase (UGT1A1) using HepaRG (AID 2283538). The note with it: mRNA level, 48 h; actives raise or lower the signal. A digest of the protocol: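 HepaRG, 48 h chemical exposure (top 100 uM, half-log 8-pt, 0.5% DMSO vehicle), duplicate wells; qRT-PCR (TaqMan, Fluidigm array) for UGT1A1 mRNA, housekeeping-normalized; bidirectional curve fit vs DMSO baseline.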

Read-out in test [15]: UDP glucuronosyltransferase (UGT1A6), UGT1A6 (gene 54578)
Put plainly: LTEA_HepaRG_UGT1A6: Life Technologies and Expression Analysis (LTEA) Assay for UDP glucuronosyltransferase (UGT1A6) using HepaRG (AID 2283539). To be noted: mRNA level, 48 h; actives raise or lower the signal. The essentials: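 Measures mRNA change in HepaRG hepatic cells exposed 48 h to chemicals (eight-point, maximum 100 uM, 0.5% DMSO vehicle) in serum-free induction medium. Expression normalized to endogenous controls; DMSO served as negative control and baseline.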

Test [16] can be described thus: LTEA_HepaRG_LDH_cytotoxicity: Cytotoxicity Assessment in the Life Technologies and Expression Analysis (LTEA) Assay (AID 2283563; active means hit-call score of the fitted dose curve at least 0.9, where 1 is the maximum;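 on AC50: LDH activity released into spent culture medium as a marker of cell death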). The essentials:
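Spent-medium LDH after 48 h chemical exposure of HepaRG cells in serum-free induction medium; eight concentrations, half-log dilutions from 100 uM, duplicate wells, fitted upward relative to 0.5% DMSO.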

Read-out in test [17]: NAD(P)H dehydrogenase [quinone] 1 (NQO1), NQO1 (gene 1728)
Put plainly: LTEA_HepaRG_NQO1: Life Technologies and Expression Analysis (LTEA) Assay for NAD(P)H dehydrogenase [quinone] 1 (NQO1) using HepaRG (AID 2283526). The note with it: mRNA level, 48 h; actives raise or lower the signal. A digest of the protocol: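 qRT-PCR read-out (Fluidigm TaqMan), normalized to three housekeeping genes, after 48 h chemical exposure of HepaRG cells. Concentrations: eight points, top 100 uM, half-log steps, 0.5% DMSO vehicle. Gain or loss of signal fitted relative to DMSO.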

Read-out in test [18]: Thyroid Hormone Responsive (THRSP), THRSP (gene 7069)
Put plainly: LTEA_HepaRG_THRSP: Life Technologies and Expression Analysis (LTEA) Assay for Thyroid Hormone Responsive (THRSP) using HepaRG (AID 2283536). To be noted: mRNA level, 48 h; actives raise or lower the signal. The essentials:
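THRSP transcript quantified by Fluidigm qRT-PCR against three housekeeping genes after 48 h chemical exposure of HepaRG cells in serum-free induction medium; eight-point half-log series, top 100 uM, 0.5% DMSO vehicle, duplicate wells.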

The nature of test [19]: ATG_XTT_Cytotoxicity: Cytotoxicity Assessment in the Attagene TRANS-FACTORIAL HepG2 Assay (AID 2283584; active means hit-call score of the fitted dose curve at least 0.9, where 1 is the maximum;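 on AC50: XTT signal for cell number as viability in transfected HepG2 cells; cells exposed to compound for 24 h before reading; active means loss of viability signal versus DMSO baseline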). The essentials: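 24 h chemical exposure of reporter-transfected HepG2; XTT signal loss vs DMSO indicates cytotoxicity.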
Read-out in test [20]: X-box binding protein 1 (XBP1), XBP1 (gene 7494)
The experiment in a line: LTEA_HepaRG_XBP1: Life Technologies and Expression Analysis (LTEA) Assay for X-box binding protein 1 (XBP1) using HepaRG (AID 2283540). The note with it: mRNA level, 48 h; actives raise or lower the signal. The essentials: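 Eight concentrations (half-log, highest 100 uM, 0.5% DMSO) tested in duplicate on HepaRG cells over 48 h in serum-free induction medium; qRT-PCR of XBP1 normalised to ACTB, GAPDH, POLR2A.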

Structures are written as SMILES. Records with an inconclusive call do not appear. Activity calls are given as the source filed them. How the source made its calls, unless noted: active means hit-call score of the fitted dose curve at least 0.9, where 1 is the maximum; inactive means score below 0.9.

Nuclear factor erythroid 2-related factor 2 (Homo sapiens), sequence (Q16236 whole entry, looked up): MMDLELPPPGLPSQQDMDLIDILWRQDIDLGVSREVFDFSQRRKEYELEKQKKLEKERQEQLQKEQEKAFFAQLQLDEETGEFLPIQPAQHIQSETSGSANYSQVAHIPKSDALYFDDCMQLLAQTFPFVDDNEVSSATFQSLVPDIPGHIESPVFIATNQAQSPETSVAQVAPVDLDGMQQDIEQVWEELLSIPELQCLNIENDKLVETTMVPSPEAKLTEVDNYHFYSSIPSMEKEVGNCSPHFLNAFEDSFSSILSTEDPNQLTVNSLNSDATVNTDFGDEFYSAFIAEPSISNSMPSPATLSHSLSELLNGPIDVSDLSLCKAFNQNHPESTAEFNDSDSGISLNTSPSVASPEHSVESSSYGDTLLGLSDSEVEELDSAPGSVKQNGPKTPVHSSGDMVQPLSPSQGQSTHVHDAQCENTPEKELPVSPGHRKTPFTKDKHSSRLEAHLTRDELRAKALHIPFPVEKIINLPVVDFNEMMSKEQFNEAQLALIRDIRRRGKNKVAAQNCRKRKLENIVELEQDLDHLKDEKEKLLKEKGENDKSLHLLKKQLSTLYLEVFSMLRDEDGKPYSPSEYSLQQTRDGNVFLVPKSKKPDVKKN
Signal transducer and activator of transcription 3 (Homo sapiens), sequence (P40763 whole entry, looked up): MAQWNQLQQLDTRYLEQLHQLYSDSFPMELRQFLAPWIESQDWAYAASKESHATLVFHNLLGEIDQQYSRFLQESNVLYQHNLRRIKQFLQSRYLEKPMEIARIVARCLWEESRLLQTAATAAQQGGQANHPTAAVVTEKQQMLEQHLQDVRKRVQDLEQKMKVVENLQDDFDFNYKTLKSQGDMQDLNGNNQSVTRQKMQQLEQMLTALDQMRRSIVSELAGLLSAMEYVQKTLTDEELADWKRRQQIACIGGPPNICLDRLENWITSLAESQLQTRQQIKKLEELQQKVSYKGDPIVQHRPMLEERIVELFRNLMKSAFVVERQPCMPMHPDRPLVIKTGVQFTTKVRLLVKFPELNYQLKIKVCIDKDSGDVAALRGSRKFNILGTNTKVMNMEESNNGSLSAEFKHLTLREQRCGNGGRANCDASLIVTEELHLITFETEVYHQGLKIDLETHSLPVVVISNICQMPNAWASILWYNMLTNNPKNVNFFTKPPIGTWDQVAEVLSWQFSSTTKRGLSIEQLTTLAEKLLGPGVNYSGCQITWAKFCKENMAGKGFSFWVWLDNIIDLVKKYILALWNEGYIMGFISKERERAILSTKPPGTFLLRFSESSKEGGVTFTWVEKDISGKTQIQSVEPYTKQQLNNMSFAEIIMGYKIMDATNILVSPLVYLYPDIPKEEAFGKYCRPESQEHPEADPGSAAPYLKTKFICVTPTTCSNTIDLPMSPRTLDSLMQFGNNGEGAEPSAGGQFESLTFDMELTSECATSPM
Cellular tumor antigen p53 (Homo sapiens), sequence (P04637 whole entry, looked up): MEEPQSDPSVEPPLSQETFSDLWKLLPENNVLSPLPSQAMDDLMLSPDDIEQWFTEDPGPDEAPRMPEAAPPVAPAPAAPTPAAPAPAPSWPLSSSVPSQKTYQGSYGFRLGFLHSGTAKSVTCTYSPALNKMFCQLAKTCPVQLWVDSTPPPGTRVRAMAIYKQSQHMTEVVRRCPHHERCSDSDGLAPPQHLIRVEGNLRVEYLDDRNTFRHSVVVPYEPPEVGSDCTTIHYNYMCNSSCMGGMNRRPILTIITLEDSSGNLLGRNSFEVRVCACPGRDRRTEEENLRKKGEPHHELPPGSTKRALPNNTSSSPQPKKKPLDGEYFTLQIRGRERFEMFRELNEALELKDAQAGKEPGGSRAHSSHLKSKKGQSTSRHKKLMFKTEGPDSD

In general, AC50 refers to the concentration giving half of the maximal activity seen. For `COc1ccc2sc(C(=O)Nc3nnn[nH]3)c(OC(C)C)c2c1`, the outcome in test [1], in test [5], in test [6], in [10], in [11] and in test [16] was inactive. Besides, the AC50 in [2] is 97.4 µM (active); in [3], 32.5 µM (active); in test [4], 27.6 µM (active); in test [7], 81.7 µM (active); in [8] it was 78.4 µM (active); in test [9] it was 34 µM (active). Further, the concentration at half-maximal activity (AC50) is 39 µM (active) in [12], 38.9 µM (active) in [13], 12.9 µM (active) in test [14] and 50 µM (active) in test [15].

Turning to `O=C(NS(=O)(=O)/C=C/c1ccccc1)c1ccc(F)cc1Cl`, the outcome in test [1], in test [2], in test [17], in test [4], in test [5] and in [6] was inactive. The result in [7], in test [8], in [9], in test [10], in [11] and in test [12] was inactive. In addition, the molecule was called inactive in test [13], in test [15], in test [16] and in [19]. Besides, the concentration at half-maximal activity (AC50) in [18] was 0.502 µM (active); in test [14], 17.1 µM (active).

As for `O=C(CCCCCCCCc1cccnc1)N1CCC(C=C(c2ccccc2)c2ccccc2)CC1`, the outcome in test [1], in test [5], in test [6] and in test [10] was inactive. The half-maximal activity concentration (AC50) is 24.4 µM (active) in [2]; 89.4 µM (active) in [3]; 24.9 µM (active) in test [4]; 50 µM (active) in test [7]; 30.6 µM (active) in test [8]; 27 µM (active) in test [9]. The half-maximal activity concentration (AC50) was 78.7 µM (active) in [11]; 79.2 µM (active) in test [12]; 18.8 µM (active) in test [18]; 22.9 µM (active) in test [13]; 32.9 µM (active) in test [14]; 33.6 µM (active) in [15]. The half-maximal activity concentration (AC50) is 30.9 µM (active) in test [20], 36.8 µM (active) in test [16] and 33.8 µM (active) in test [19].

On to `Nc1cccc(N)c1`, for which the result in test [1], in [2], in test [17], in [4], in [5] and in [6] was inactive. Further, the molecule was called inactive in test [7], in test [8], in [9], in [10], in test [11] and in test [12]. The molecule was classed as inactive in test [18], in [13], in [14], in [15], in [16] and in test [19].
